Hit rate of the full screen: of about 16,000 compounds, about 5,100 (32%) were called active. Roughly 25% stayed inconclusive and do not appear here. The call rests on the fitted dose curve; in most records, active means well fitted curve in the direction sought with a large enough effect; inconclusive means small, poorly fitted or top-dose-only effect, or effect the other way; inactive means no such curve, though single readings can be large or run the other way. The list shows a part of the results. Square brackets hold non-standard residues; d marks the D form. Peptide text beside a SMILES is read from it. * marks the point of attachment. Cbz = O=C(OCc1ccccc1)*
biological target: Cytochrome P450 3A4 (Homo sapiens) (UniProt P08684); experiment: Cytochrome panel assay with activity outcomes; details: recombinant CYP, pro-luciferin dealkylation, luminescence, p450-cyp3a4; series mostly up to 57.1 µM
Sequence (P08684 whole entry, looked up): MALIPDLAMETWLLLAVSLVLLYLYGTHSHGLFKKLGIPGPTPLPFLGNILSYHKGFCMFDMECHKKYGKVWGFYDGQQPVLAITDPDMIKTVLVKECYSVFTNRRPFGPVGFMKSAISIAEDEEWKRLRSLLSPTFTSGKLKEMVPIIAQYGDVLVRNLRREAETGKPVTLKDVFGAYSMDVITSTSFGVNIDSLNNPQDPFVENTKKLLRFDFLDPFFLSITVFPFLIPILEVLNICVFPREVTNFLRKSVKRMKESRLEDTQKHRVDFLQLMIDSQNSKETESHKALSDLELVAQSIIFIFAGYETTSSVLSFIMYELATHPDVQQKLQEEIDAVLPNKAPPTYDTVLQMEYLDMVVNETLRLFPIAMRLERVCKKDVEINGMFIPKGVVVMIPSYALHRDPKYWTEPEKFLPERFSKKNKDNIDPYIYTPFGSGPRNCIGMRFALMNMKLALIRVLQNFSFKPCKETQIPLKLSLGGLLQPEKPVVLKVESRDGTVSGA
On the % scale 0 is the no-effect control and ±100 the full control effect.

Compound	AC50	activity, negative = inhibition
Nc1nnc(C(c2ccccc2)c2ccccc2)s1	inactive	
CC(C)[C@H](NC(=O)OCc1ccccc1)C(=O)N[C@H](C=O)Cc1ccccc1 (Cbz-Val-Phe-aldehyde)	6.31 µM (active)	
COc1cccc([C@@H]2Oc3ccc(OC)cc3C(=O)[C@H]2O)c1	3.98 µM (active)	
O=C(CSc1nnc(CNc2ccc(F)cc2)o1)N1c2ccccc2Sc2ccccc21	7.08 µM (active)	
N=c1ccn2c(n1)O[C@H]1[C@@H](OP(=O)(O)O)[C@H](CO)O[C@H]12		-6.24% [at 11.4 µM] (inactive)
CC(=O)NCCc1c(Cc2ccccc2)[nH]c2ccccc12	7.94 µM (active)	
COC(=O)c1c(NC(=O)Cn2cc([N+](=O)[O-])cn2)sc2c1CCC2	14.1 µM (active)	
O=C(OCC#CCSc1nnc(-c2cccc3ccccc23)o1)c1ccco1	7.94 µM (active)	
O=C(CSc1ccc(Cl)cc1)Nc1cccc(NC(=O)c2ccco2)c1		-17.5% [at 11.4 µM] (inactive)
CCC(=O)Nc1cccc(C(=O)/C=C/c2ccccc2)c1		-23.2% [at 11.4 µM] (inactive)
c1ccc(CCNCc2ccco2)nc1		-15.3% [at 11.4 µM] (inactive)
CC(=O)Nc1ccc2c(c1)OCCO2	inactive	
CC(C)n1nnnc1SCC(=O)NCCc1ccccc1	14.1 µM (active)	
CSc1nc2c(c(=O)[nH]1)C(c1ccncc1)C(C(=O)OC(C)C)=C(C)N2 (configuration not stated)	1.26 µM (active)	
CN(C)Cc1ccccc1-c1nccc(N(C)C)n1	10 µM (active)	
COC(=O)CNC(=O)CN1C(=O)N(c2ccc(Cl)cc2)C(N(O)C(=O)Nc2ccc(Cl)cc2)C1(C)C (configuration not stated)	4.47 µM (active)	
CCSc1nc2c(c(=O)[nH]1)C(c1ccccn1)C1=C(CC(C)(C)CC1=O)N2 (configuration not stated)	inactive	
NCC(=O)Nc1ccc(Cl)cc1C(=O)c1ccc[nH]1		-21.6% [at 11.4 µM] (inactive)
Cc1noc(N)c1C(=O)Nc1ccc(F)cc1		11.9% [at 2.29 µM] (inactive)
CCc1nnc(NC(=O)CSc2nc(C3CCCCC3)nc3ccccc23)s1	2.51 µM (active)	
CC(CC(=O)Nc1ccc(Cl)c([N+](=O)[O-])c1)c1ccccc1 (configuration not stated)	10 µM (active)	
COc1ccccc1CN1CCCC2(CCN(C(=O)c3ccncc3)CC2)C1	6.31 µM (active)	
CN(C)Cc1ccccc1-c1ccc2ncnc(NC3CCNCC3)c2c1	inactive	

Compound	AC50	activity, negative = inhibition
Cc1cccc(C)c1OC[C@H](C)N		-12.4% [at 25.6 µM] (inactive)
CC(=O)c1c(C(C)=O)c(C)n(NC(=O)c2ccccc2Cl)c1C	inactive	
Cc1cccc(NC(=O)C23CCC(C)(C2Br)C3(C)C)c1 (configuration not stated)	12.6 µM (active)	
C[N+](C)(C)CCOC(N)=O	inactive	
Cc1cc2c(cc1S(N)(=O)=O)S(=O)(=O)CCC2		-0.57% [at 25.6 µM] (inactive)
CC[C@H](C)[C@@H]1O[C@]2(CC[C@@H]1C)C[C@H]1C[C@H](CC=C(C)[C@@H](O[C@@H]3C[C@H](OC)[C@H](O[C@@H]4C[C@H](OC)[C@H](O)[C@H](C)O4)[C@H](C)O3)[C@@H](C)C=CC=C3CO[C@@H]4[C@@H](O)C(C)=C[C@@H](C(=O)O1)[C@]34O)O2	inactive	
CC(=O)Nc1ccc(Cc2ccc3[nH]c(=O)cc(C)c3c2)cc1		-20.4% [at 11.4 µM] (inactive)
CCCC/C=C/C(NC(=O)c1ccc(-c2ccccc2)cc1)c1ccccc1 (configuration not stated)	inactive	
O=C(O)c1nn(-c2ccccc2-c2n[nH]c(=O)[nH]c2=O)c(=O)[nH]c1=O		-2.84% [at 11.4 µM] (inactive)
CN(CCc1ccccn1)c1ccc2c(c1)Cc1ccccc1-2	2.51 µM (active)	
CCOc1ccc(N(CC(=O)NCc2ccc(OC)cc2)S(=O)(=O)c2c(C)noc2C)cc1	0.631 µM (active)	
CSCC[C@H](C=O)NC(=O)[C@H](CC(C)C)NC(=O)[C@H](CC(C)C)NC(C)=O (Ac-Leu-Leu-[dM]-aldehyde)	inactive	
O=c1c2cc(Br)ccc2[nH]c(=S)n1Cc1cccnc1	0.398 µM (active)	
CC1(C)CC(=O)C2=C(C1)Oc1nc3ccccc3cc1C2C(C#N)C#N (configuration not stated)	14.1 µM (active)	
CN[C@H]1[C@@H](O[C@@H]2[C@H](O[C@@H]3[C@@H](O)[C@@H](O)[C@@H](N=C(N)N)[C@@H](O)[C@@H]3N=C(N)N)O[C@H](C)[C@@]2(O)C=O)O[C@@H](CO)[C@@H](O)[C@H]1O		-11.4% [at 25.6 µM] (inactive)
O=C(O)CCC(=O)c1ccc(Cl)cc1		1.22% [at 11.4 µM] (inactive)
N#CCSc1nc2ccc(N3CCCCC3)cc2c(=O)n1Cc1ccccc1	7.08 µM (active)	
Cc1ccc(-n2nnnc2C(=Cc2ccc(N(C)C)cc2)c2nnnn2-c2ccc(C)cc2)cc1	3.16 µM (active)	
COc1ccc(OC)c(/C=N/NC(=O)c2csc3ccccc23)c1		3.57% [at 2.29 µM] (inactive)
CS(=O)(=O)N1CCC2(CC1)CN(Cc1cc(C(F)(F)F)cc(C(F)(F)F)c1)C2	inactive	
Cc1n[nH]c(=O)[nH]c1=O	inactive	
COC(=O)c1c(-c2ccccc2)csc1NC(=O)CSc1ncnc2sc(C)c(C)c12	8.91 µM (active)	
O=C1C(Cc2ccccc2)C(c2ccccc2)N1c1ccccc1 (configuration not stated)	inactive	

Compound	AC50	activity, negative = inhibition
Cc1ccc(C)c(-c2cc(C(=O)NCc3cccs3)c3ccccc3n2)c1	1.41 µM (active)	
COCC(=O)N1CCC2(CC1)CN(C(=O)Nc1ccc(OC)cc1)C2	inactive	
COC(=O)N1CCC[C@@]2(CCN(C(=O)Nc3ccccc3)C2)C1	inactive	
O=C(NCc1ccco1)c1ccc2c(=O)n(-c3ccccc3)c(=S)[nH]c2c1	inactive	
c1ccc(C2OCC3(CO2)COC(c2ccccc2)OC3)cc1 (configuration not stated)	inactive	
O=C(O)CCCCCn1c(SCC(=O)N2CCCC2)nc2ccsc2c1=O	inactive	
COC(=O)CCC(=O)Nc1cccc2ccccc12	inactive	
Cc1cc2c(nc1C)CCCN2C[C@H](O)CN1CCCc2nc(-c3ccc(Br)cc3)ccc21	3.98 µM (active)	
CCn1c(SCC(=O)Nc2sc3c(c2C(N)=O)CCC(C)C3)nnc1-c1ccco1 (configuration not stated)	7.08 µM (active)	
CC(C)(C)c1ccccc1OCCN1CCCC1	inactive	
O=C(Nc1cc(C(F)(F)F)ccc1N1CCCCC1)c1ccc(Br)o1	inactive	
O=C(c1ccncc1)N1CCC2(CCN(Cc3nccs3)CC2)CC1	inactive	
NCC(=O)Nc1ccccc1		-12.7% [at 11.4 µM] (inactive)
COc1ccc2nc(SCC(=O)NN)cc(C)c2c1	2.82 µM (active)	
COCCCNCC(=O)c1c(N)n(Cc2ccccc2)c(=O)n(C)c1=O		-9.63% [at 2.29 µM] (inactive)
C[N+](C)(C)c1nc(N)nc2c1ncn2[C@H]1O[C@@H](CO)[C@@H](O)[C@H]1O		16.1% [at 11.4 µM] (inactive)
CCn1c2ccccc2c2nnc(NCCCO)nc21		-11.6% [at 11.4 µM] (inactive)
CCC1CC(CSc2ncn[nH]2)OC1=O (configuration not stated)	inactive	
CCn1c(=O)cc(SCC(=O)Nc2cc(OC)c(OC)c(OC)c2)c2ccccc21	5.01 µM (active)	
C/C(=N\NC(=O)c1cccc(C)c1)c1cccc(NC(=O)c2ccco2)c1		-7.23% [at 2.29 µM] (inactive)
COc1ccc(NCc2nnc(SCc3ccccc3)n2-c2ccc(OC)cc2)cc1	5.01 µM (active)	
Cc1cc(C)cc(NC(=O)N2CCCC2C(=O)Nc2ccc(-n3cnnn3)c(C)c2)c1 (configuration not stated)	5.01 µM (active)	
COc1ccc2nc3c(c([Si](C)(C)C(C)(C)C)c2c1)Cn1c-3cccc1=O	1.58 µM (active)	

Compound	AC50	activity, negative = inhibition
COc1ccccc1CN1CCC2(CC1)CCN(C(=O)c1c(C)noc1C)CC2	inactive	
NCCCNCCCCNCCCN	inactive	
O=C1c2cccc3cccc(c23)C(=O)N1CC1CCN(CC(O)COc2ccc3ccccc3c2)CC1 (configuration not stated)	7.94 µM (active)	
COc1cc(C2C(C#N)=C(N)OC3=C2C(=O)CCC3)c([N+](=O)[O-])cc1OC (configuration not stated)	11.2 µM (active)	
CC1(C)CCCN(C(=O)N2c3ccccc3Sc3ccccc32)C1		-13% [at 2.29 µM] (inactive)
COc1ccc(-n2c(CNC(=O)c3ccc(S(=O)(=O)N4CCCC4)cc3)n[nH]c2=S)cc1	12.6 µM (active)	
CC(=O)c1cnc2cc(C)nn2c1C	inactive	
Nc1nc(Cl)cc(NCCO)n1		-4.92% [at 11.4 µM] (inactive)
Nc1nc2n[nH]nc2c(=O)[nH]1	inactive	
C/C(=N/NC(=O)c1ccc(NC(=O)c2ccc(F)cc2)cc1)c1ccccc1		15.1% [at 0.457 µM] (inactive)
O=C(Nc1cccn(Cc2ccc(F)cc2)c1=O)NC1CCCCC1	15.8 µM (active)	
COc1ccccc1CNc1cc(-c2ccccc2OC)ncn1	15.8 µM (active)	
CCCOC(=O)c1ccc(NC(=O)c2cn(CC)c3nc(C)ccc3c2=O)cc1	inactive	
CO[C@]1(C2=NCCN2)COc2ccccc2O1	inactive	
O=C(CN1CCCCC1)Nc1cccc([N+](=O)[O-])c1	inactive	
C[C@@H](C(=O)NCc1nc2ccccc2[nH]1)[C@@H]1C[C@@]1(C)[C@@H](NC(=O)OCc1ccccc1)c1ccccc1	1 µM (active)	
COc1ccccc1-c1nc(NC2CC2)c2ccccc2n1	12.6 µM (active)	
COCCn1c(=O)c(-c2cn(C)c3ccccc23)nc2cnc(Oc3ccc(OC)cc3)nc21	3.98 µM (active)	
O=C1C[C@@H](O)[C@@H](O)[C@@H]2[C@H]3C(=O)N(c4ccc(F)cc4F)C(=O)[C@@H]3CC[C@H]12		-11% [at 11.4 µM] (inactive)
C=CC1=C(C(=O)O)N2C(=O)[C@@H](NC(=O)/C(=N\OCC(=O)O)c3csc(N)n3)[C@@H]2SC1		-9.56% [at 25.6 µM] (inactive)
O=C(Nc1ccc(Cl)cc1)NC1CCCCC1		9.33% [at 2.29 µM] (inactive)
CO/N=C(\C(=O)N[C@@H]1C(=O)N2C(C(=O)[O-])=C(C[N+]3(C)CCCC3)CS[C@@H]12)c1csc(N)n1	inactive	
CCOC(=O)C1=C(c2ccccc2)N=c2s/c(=C\c3cccc(O)c3)c(=O)n2C1c1cccs1 (configuration not stated)	15.8 µM (active)	
